Measurements from PubChem BioAssay AID1159580 (chemical genetic matrix, 2015).
Among all 5,500 compounds or so, about 2,000 (36%) were called active. Inconclusive results (about 18%) are left out. This is one part of the list. Values without a mark were called inactive. Cut-off read from the data, not from the text of the source: active = normalized growth mostly below about 0.91 (no sharp cut-off); inconclusive = no clear call, values can overlap the other calls; inactive = mostly above about 0.92.

Assay: chemical genetic growth profiling, strain panel (AID 1159580);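 note: tested at 20 µM; growth read once vehicle control cultures reached saturation at 30 °C; 1 = growth at the plate median or of vehicle wells; lower values mean less growth of the strain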
Conditions: S. cerevisiae deletion strains, growth OD

## N/C(=N/OC(=O)Nc1cccc(C(F)(F)F)c1)c1ccc(OC(F)(F)F)cc1
Locus YAR019C, strain CDC15, hits give low values
  normalized growth: 0.983
Locus YBL105C, strain PKC1, hits give low values
  normalized growth: 1
Locus YBR135W, strain CKS1, hits give low values
  normalized growth: 0.979
Locus YBR136W, strain MEC1, hits give low values
  normalized growth: 0.985
Locus YBR160W, strain CDC28, hits give low values
  normalized growth: 0.969
Locus YDL017W, strain CDC7, hits give low values
  normalized growth: 0.995
Locus YDL028C, strain MPS1, hits give low values
  normalized growth: 0.972
Locus YDL101C, strain DUN1, hits give low values
  normalized growth: 0.989
Locus YDL108W, strain KIN28, hits give low values
  normalized growth: 0.975
Locus YDL132W, strain cdc53, hits give low values
  normalized growth: 0.979
Locus YDL214C, strain PRR2, hits give low values
  normalized growth: 0.895
Locus YDR052C, strain DBF4, hits give low values
  normalized growth: 0.998
Locus YDR054C, strain cdc34, hits give low values
  normalized growth: 0.971
Locus YDR226W, strain ADK1, hits give low values
  normalized growth: 0.971
Locus YDR477W, strain SNF1, hits give low values
  normalized growth: 0.822
Locus YER123W, strain YCK3, hits give low values
  normalized growth: 0.524 (active)
Locus YER133W, strain GLC7, hits give low values
  normalized growth: 0.893
Locus YFL009W, strain cdc4, hits give low values
  normalized growth: 0.953
Locus YFL029C, strain CAK1, hits give low values
  normalized growth: 0.981
Locus YFR003C, strain YPI1, hits give low values
  normalized growth: 0.994
Locus YFR019W, strain FAB1, hits give low values
  normalized growth: 0.745 (active)
Locus YFR028C, strain CDC14, hits give low values
  normalized growth: 0.976
Locus YGR040W, strain KSS1, hits give low values
  normalized growth: 0.837
Locus YGR052W, strain FMP48, hits give low values
  normalized growth: 0.551 (active)
Locus YGR092W, strain DBF2, hits give low values
  normalized growth: 0.616
Locus YHR030C, strain SLT2, hits give low values
  normalized growth: 0.21 (active)
Locus YHR079C, strain IRE1, hits give low values
  normalized growth: 0.306 (active)
Locus YHR082C, strain KSP1, hits give low values
  normalized growth: 0.496 (active)
Locus YHR205W, strain SCH9, hits give low values
  normalized growth: 0.882
Locus YIL147C, strain SLN1, hits give low values
  normalized growth: 0.988
Locus YJL095W, strain BCK1, hits give low values
  normalized growth: 0.287 (active)
Locus YJL128C, strain PBS2, hits give low values
  normalized growth: 0.93
Locus YJL157C, strain FAR1, hits give low values
  normalized growth: 0.905
Locus YJR016C, strain ILV3, hits give low values
  normalized growth: 0.988
Locus YJR066W, strain TOR1 (second series), hits give low values
  normalized growth: 0.731
Locus YJR066W, strain TOR1, hits give low values
  normalized growth: 0.555
Locus YKL048C, strain ELM1, hits give low values
  normalized growth: 0.874
Locus YKL067W, strain YNK1, hits give low values
  normalized growth: 0.883
Locus YKL101W, strain HSL1, hits give low values
  normalized growth: 0.743
Locus YKL193C, strain SDS22, hits give low values
  normalized growth: 0.985
Locus YKL203C, strain TOR2, hits give low values
  normalized growth: 0.895
Locus YLR113W, strain HOG1, hits give low values
  normalized growth: 0.361 (active)
Locus YLR133W, strain CKI1, hits give low values
  normalized growth: 0.887
Locus YLR403W, strain SFP1, hits give low values
  normalized growth: 0.914
Locus YML070W, strain DAK1, hits give low values
  normalized growth: 0.716
Locus YMR001C, strain CDC5, hits give low values
  normalized growth: 0.983
Locus YMR205C, strain PFK2 (second series), hits give low values
  normalized growth: 0.906
Locus YMR277W, strain FCP1, hits give low values
  normalized growth: 0.97
Locus YNL006W, strain LST8, hits give low values
  normalized growth: 0.977
Locus YNL020C, strain ARK1, hits give low values
  normalized growth: 0.794
Locus YNL161W, strain CBK1, hits give low values
  normalized growth: 0.996
Locus YNL183C, strain NPR1, hits give low values
  normalized growth: 0.53 (active)
Locus YNL207W, strain RIO2, hits give low values
  normalized growth: 0.995
Locus YNL222W, strain SSU72, hits give low values
  normalized growth: 0.973
Locus YNL307C, strain MCK1 (second series), hits give low values
  normalized growth: 0.814
Locus YOL078W, strain AVO1, hits give low values
  normalized growth: 0.983
Locus YOL136C, strain PFK27, hits give low values
  normalized growth: 0.821
Locus YOR061W, strain CKA2, hits give low values
  normalized growth: 0.883
Locus YOR119C, strain RIO1, hits give low values
  normalized growth: 0.869
Locus YOR231W, strain MKK1, hits give low values
  normalized growth: 0.269 (active)
Locus YOR329C, strain SCD5, hits give low values
  normalized growth: 0.993
Locus YPL031C, strain PHO85, hits give low values
  normalized growth: 0.749
Locus YPL153C, strain RAD53, hits give low values
  normalized growth: 0.485 (active)
Locus YPL204W, strain HRR25, hits give low values
  normalized growth: 0.684
Locus YPL209C, strain IPL1, hits give low values
  normalized growth: 0.992
Locus YPL256C, strain CLN2, hits give low values
  normalized growth: 0.456 (active)
Locus YPR025C, strain CCL1, hits give low values
  normalized growth: 0.99
Locus YPR106W, strain ISR1, hits give low values
  normalized growth: 0.976
Locus YPR111W, strain DBF20, hits give low values
  normalized growth: 0.946
Strain NNK1, hits give low values
  normalized growth: 0.98
Strain TSCII, hits give low values
  normalized growth: 0.986
